# Data from PubChem BioAssay AID1117361 (Southern Research Institute, 2015).
# The campaign covered roughly 3,600 compounds. About 900 (25%) were called active. These entries were drawn from the full list. Potency and affinity values are given separately. Values without a mark were called inactive. No rule for the calls is given here.
# Molecular target: Protein Tat (Human immunodeficiency virus type 1 group M subtype B (isolate HXB2)) (UniProt P04608)
# Test: inhibitors of Tat binding to TAR RNA, dose response, counter-screen for Vif-APOBEC3G degradation inhibitor project, biochemical, fluorescence polarization, FAM-labeled TAR RNA (AID 1117361)
# Conditions: outcome: dose series up to 100 µM unless noted; series mostly up to 100 µM; inhibition: at the top concentration
SMILES,inhibition,outcome
Cc1ccc(N2CC(NC(=O)N3CCN(C(=O)c4ccco4)CC3)CC2=O)cc1 (centres undefined),6.35%,–
CSc1ccc(C2Nc3ccccc3-c3cc(C)nn32)cc1 (centres undefined),2.05%,–
O=C(Nc1ccc2c(c1)OCO2)c1cccc(S(=O)(=O)N2CCCC2)c1,–,inactive
O=C(CCc1ccc(S(=O)(=O)NCCc2ccccc2)cc1)Nc1ccc2c(c1)OCO2,1.36%,–
O=S(=O)(Nc1ccc2c(c1)OCCO2)c1cnc[nH]1,–,inactive
COc1ccc(S(=O)(=O)Nc2ccc3c(c2)OCO3)cc1C,4.77%,–
CS(=O)(=O)N1CCCCC1CCN1CCCCC1 (centres undefined),3.67%,–
CC1(C)CC(=O)C(C2NCCc3ccccc32)=C(O)C1 (centres undefined),–,inactive
CCN(CC)CC(=O)Nc1nn(-c2ccccc2)nc1C(N)=O,–,inactive
Cc1ccc(S(=O)(=O)n2cnc3ccccc32)c(C)c1,–,inactive
CCCCNC(=O)c1c(O)c2cccc3c2n(c1=O)CCC3,5.41%,–
N#CC1(c2ccc(NC(=O)c3ccccc3F)cc2)CCCC1,–,inactive
CCCCCn1c(CN2CCN(c3cc(Cl)ccc3C)CC2)nc2c1c(=O)[nH]c(=O)n2C,0.68%,–
CCOc1c(OC)cccc1C1CC(=O)Nc2cc3c(cc21)OCCO3 (centres undefined),–,inactive
CCc1ccccc1N(CC)C(=O)CCc1nc(-c2ccc(C)cc2)no1,0.68%,–
NS(=O)(=O)c1ccc(NC(=O)COC(=O)CC2Sc3ccccc3NC2=O)cc1 (centres undefined),–,inactive
COc1cc(C(C2C(=O)CC(C)(C)CC2=O)C2C(=O)CC(C)(C)CC2=O)cc(OC)c1OC,6.35%,–
O=C(Nc1cc(Cl)ccc1Oc1ccccc1)c1cnccn1,1.36%,–
Cc1cn(C2CCCCO2)c(=O)[nH]c1=O (centres undefined),3.67%,–
CN(C)NC1CCS(=O)(=O)C1 (centres undefined),27%,–
O=C(Cn1cnc2c(nnn2Cc2ccc(F)cc2)c1=O)NCc1ccco1,6.82%,–
Cn1nnnc1SCC(=O)NCc1ccco1,22.3%,–
COc1ccc2c(c1OC)C(=O)OC2Nc1nc(-c2cc3cc([N+](=O)[O-])ccc3oc2=O)cs1 (centres undefined),–,inactive
CCOc1ccc(CCNC(=O)C2CC(C)=CCC2C(=O)O)cc1OCC (centres undefined),1.67%,–
CCC(Sc1nc2cc(OC)c(OC)cc2c(=O)n1Cc1ccco1)C(=O)NCCOC (centres undefined),1.36%,–
COc1ccc2c(=O)c3c(=O)n(-c4ccc(C)cc4)c(-c4ccccc4)nc3oc2c1,–,inactive
CCN1/C(=C(\O)c2ccccc2)C(=O)c2ccccc2S1(=O)=O,6.08%,–
COc1ccc(C2C(C#N)=C(N)Oc3n[nH]c(C)c32)cc1Cn1nnc2ccccc21 (centres undefined),–,inactive
NC(=O)C1CCN(C(=O)C23CC4CC(CC(C4)C2)C3)CC1,2.05%,–
